Laboratory results as given in PubChem BioAssay (NCI).
The panel holds about 83,000 compounds, 20% with a hit somewhere; the sample as a whole holds those more often.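 Testing used 96-well plates and a 48-hour single-concentration exposure. Example: -40 means 40% of the starting cells died.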 Values without a mark were called inactive. Calls of active or inactive are those of the source. How the source made its calls: active means growth percent below 10; inactive means the rest.

tested on: MALME-3M melanoma; assay: NCI-60 one-dose screen, 48 h (100 = growth as untreated, 0 = no growth, -100 = all killed); details: 10 µM unless noted

| SMILES | growth |
| --- | --- |
| Cc1nc2sc(C(=O)Nc3cccc(Cl)c3C)c(N)c2cc1C(=O)/C=C/c1ccccc1 | 39.7% |
| CN1CCN(Cc2ccc(NC(=O)c3cncc(C#Cc4cnc(N)cc4C#N)c3)cc2C(F)(F)F)CC1 | -4.04% (active) |
| c1cc(OCCN2CCCC2)ccc1CNc1ccc2nc(CCC3CCCCC3)[nH]c2c1 | -83.7% (active) |
| CCN(CC)CCOc1ccc2c(-c3ccccc3)c(-c3ccc(OC)cc3)c(=O)oc2c1 | 83% |
| O=C1/C(=C/c2c[nH]c(=O)[nH]c2=O)SC(=S)N1Cc1ccccc1 | 97.6% |
| CCN(CC)CCCNc1cc(OC)c(OC)c2cccnc12 | 90.3% |
| COc1cc(Cc2cc(OC)c(O)c(OC)c2)cc(OC)c1O | 86% |
| CSc1ccc(N2C(=N)C(=S)N(c3ccc(C)cc3)C2=O)cc1 | 94.4% |
| CCOC(=O)/C(=C(/C)NCC(C)C)c1cc(O)c(O)c2c(C)cc(=O)[nH]c12 | 53.8% |
| C/C(=C(\c1ccc(OCCN2CCCCCC2)cc1)c1ccc(OC(=O)c2ccccc2)cc1)c1ccc(Cl)cc1 | 17.3% |
| COCCn1cc(-c2csc(-c3c[nH]c4ccc(F)cc34)n2)c2cccnc21 | 45% |
| Cc1ccc2cnc(N)c(C#Cc3cc(C(=O)Nc4ccc(CN5CCN(C)CC5)c(C(F)(F)F)c4)cnc3C)c2c1 | -74.7% (active) |
| O=C(NNc1nc2cc(F)ccc2n2c(CN3CCOCC3)ccc12)c1ccccc1 | 8.12% (active) |
| COc1ccc(-c2nc(SCC(=O)Nc3nc4ccc(C)cc4s3)[nH]c(=O)c2C#N)cc1OC | 103% |
| CCOC(=O)c1ccc[nH]1 | 87.7% |
| COc1cc(Cc2cc(-c3ccccc3)nn(Cc3ccccc3)c2=O)cc(OC)c1OC | 35.2% |
| O=C(Nc1ccc(Nc2ccncc2)cc1)c1ccc(Nc2ccnc3ccc([N+](=O)[O-])cc23)cc1 | 114% |
| C[C@H]1[C@H](C)CC[C@]2(C(=O)NCCNCCN)CC[C@]3(C)C(=CC[C@@H]4[C@@]5(C)CCC(=O)C(C)(C)[C@@H]5CC[C@]43C)[C@H]12 | 71.3% |
| COc1ccc(C/C(C)=C(\c2ccc(Cl)cc2)c2ccc(OCCN3CCCC3)cc2)cc1 | 93.5% |
| CCOc1ccc(NC(=O)Nc2ccc(OCC)cc2)cc1 | 100% |

| SMILES | growth |
| --- | --- |
| Cc1ccc(NC(=O)c2cc3ccccc3cc2O)c(C)c1 | 69.8% |
| COC(=O)c1c2c(c[n+]([O-])c1C)C(=O)C=C(NCc1ccccc1)C2=O | -100% (active) |
| C=C1C(=O)O[C@H]2[C@H]1CC/C(CNC(=O)Cc1c[nH]c3ccccc13)=C\CC[C@@]1(C)O[C@@H]21 | 14.2% |
| C#CCOc1ccc2nc(CCl)c(Cl)c(Nc3cccc(C(F)(F)F)c3)c2c1 | 59.5% |
| O=C1/C(=C/c2cccc(Br)c2)COc2ccc(O)cc21 | 78.9% |
| CCN(CC)CCOc1ccc(/C(=C(\C)Cc2ccc(OC)cc2)c2ccc(OC(=O)NCc3ccccc3)cc2)cc1 | 26.1% |
| O=C(CCCCCCCC(=O)N1CCCCC1)N1CCCCC1 | 115% |
| Cc1ccc(-c2nc(SCC(=O)N3CCN(c4cc5c(cc4F)c(=O)c(C(=O)O)cn5C4CC4)CC3)nc(Cl)c2C#N)cc1 | 106% |
| CSc1ccc2c3c(n(C[C@H](O)CO)c(=O)c2c1)-c1ccccc1C3=O | 74.4% |
| Cc1cn(C)cn1 | 96.1% |
| C#Cc1cccc(Nc2ncnc3cc(NC(=O)CCl)ccc23)c1 | -74.3% (active) |
| O=S(=O)(NCCNc1nccc(-c2c(-c3ccc(F)c(O)c3)nc3sccn23)n1)c1ccc(Cl)cc1 | 20.6% |
| COc1ccc(C(O)c2cc3c(N)c(C(=O)Nc4cccc5ccccc45)sc3nc2C)cc1 (stereo not given) | 27.7% |
| O=C(Nc1cc(Cl)ccc1O)c1ccccc1Nc1ccnc(C(F)(F)F)c1 | -0.18% (active) |
| COc1ccc(/C=C2\c3cc(OC)c(OC)c(OC)c3CC[C@@H]2O)cc1F | 70.2% |
| CCN(CC)C(=O)C1=C(C)NC(=O)NC1c1ccc2c(c1)OCO2 (stereo not given) | 108% |
| COc1ccc(C=Nc2c(C(=O)Nc3cccc(Cl)c3C)sc3nc(C)c(C(=O)/C=C/c4ccc(OC)cc4)cc23)cc1 | 44.4% |
| CC(C)(C)c1ccc(S(=O)(=O)Oc2ccc(-c3sc4cc(OS(=O)(=O)c5ccc(C(C)(C)C)cc5)ccc4c3C(=O)c3ccc(OCCN4CCCCC4)cc3)cc2)cc1 | 107% |
| COc1cc(/C=C/c2cc(/C=C/c3ccc(O)c(OC)c3)n(C(=O)Nc3ccc(Cl)cc3)n2)ccc1O | 3.94% (active) |
| O=c1cc(CP(=O)(O)O)c2cc(O)c(-c3ccccc3)cc2o1 | 103% |
